The source of these data is PubChem BioAssay (NCATS).

The structures appear in SMILES notation. Results filed as inconclusive are left out. The source made the active and inactive calls. Unless noted, calls follow the shape of the dose curve; as a rule, active = well fitted curve in the direction sought with a large enough effect; inconclusive = small, poorly fitted or top-dose-only effect, or another doubt; inactive = no such curve, though single readings can be large; an effect the other way counts as inactive or inconclusive.

Test [1] can be described thus: Primary qHTS for small molecule stabilizers of the endoplasmic reticulum resident proteome: Secreted ER Calcium Modulated Protein (SERCaMP) assay (AID 1508630). The essentials: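 GLuc-SERCaMP-expressing SH-SY5Y cells, pretreated 16 h with compound, are challenged with thapsigargin to empty ER calcium stores; after 4 h, coelenterazine is added directly to the medium and luminescence is imaged.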

For test [2], the target named is N-terminal Xaa-Pro-Lys N-methyltransferase 1 (Homo sapiens) (UniProt Q9BV86). The experiment in a line: Confirmatory qHTS for Inhibitors of N-terminal methyltransferase 1 (NTMT1): MTaseGlo Assay (AID 1645874). Also: potency is read from the fitted curve at half-maximal effect; nearly all actives have a fitted effect of over 65% in size. The essentials: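 Luminescent MTase-Glo read-out of SAH. 125 nM NTMT1, 100 uM SAM, 1 uM SPKRIA substrate, 30 min RT reaction after 15 min compound preincubation. Normalized to no-enzyme and DMSO controls; Hill fit.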
A general note: qHTS replaces the single test concentration by a dilution series.

Test [3] can be described thus: Primary qHTS for inhibitors of nuclear receptor binding SET domain protein 2 (NSD2) in an isogenic RCH-ACV NSD2 p.E1099K mutant (9B) (AID 1645876). Also: potency is read from the fitted curve at half-maximal effect; nearly all actives have a fitted effect of over 70% in size.
The nature of test [4]: Primary qHTS for inhibitors of nuclear receptor binding SET domain protein 2 (NSD2) in an RCH-ACV wild type WT cells (2C) (AID 1645877). Also: nearly all actives have a fitted effect of over 70% in size. Also: potency is read from the fitted curve at half-maximal effect.
For test [5], the target named is Cytochrome P450 2D6 (Homo sapiens) (UniProt P10635). The experiment in a line: Cytochrome P450 family 2 subfamily D member 6 (CYP2D6) small molecule antagonists: luciferase biochemical (cell-free) qHTS assay (AID 1645840; active = well fitted curve in the direction sought with a large enough effect in the repeat runs; an effect the other way counts as inactive or inconclusive; also: nearly all actives have a fitted effect of over 55% in size; also: potency is read from the fitted curve at half-maximal effect). The essentials:
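P450-Glo luminescent screen: recombinant CYP2D6 enzyme–proluciferin substrate mix preincubated with compound 10 min at room temperature, then NADPH regeneration added for 1 h at room temperature. Detection reagent added for 20 min; luciferin light read as relative luminescence units.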

Test [6] concerns the target Cytochrome P450 2C9 (Homo sapiens) (UniProt P11712). The test can be described thus: Cytochrome P450 family 2 subfamily C member 9 (CYP2C9) small molecule antagonists: luciferase biochemical (cell-free) qHTS assay (AID 1645842; active = well fitted curve in the direction sought with a large enough effect in the repeat runs; an effect the other way counts as inactive or inconclusive; also: nearly all actives have a fitted effect of over 55% in size; also: potency is read from the fitted curve at half-maximal effect). The essentials: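 Luminescence, after 20 min with luciferin detection reagent, reflected CYP2C9 turnover during a 1 h NADPH-driven reaction at 37C. Enzyme-substrate mix contained 0.4% bovine serum albumin and was preincubated with compound 10 min at room temperature.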

Test [7] deals with Calcium and integrin-binding protein 1 (Homo sapiens) (UniProt Q99828). The test can be described thus: Primary qHTS for Identification of Calcium Integrin Binding Protein 1 (CIB1) Competitor (AID 1508620).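 Also: GST tagged CIB1 binding a fluorescein labelled alphaIIb integrin peptide tracer; top concentration of the series differs between compounds.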 The procedure, abridged:
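CIB1-GST (1 uM final) and compound incubated 15 min at room temperature before adding FITC-alphaIIb peptide tracer (100 nM final). Competition for binding read by fluorescence polarization (ex 480, em 540) after another 15 min at room temperature.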

The target in test [8] is Cytochrome P450 3A4 (Homo sapiens) (UniProt P08684). The experiment in a line: Cytochrome P450 family 3 subfamily A member 4 (CYP3A4) small molecule antagonists: luciferase qHTS assay (AID 1645841; active = well fitted curve in the direction sought with a large enough effect in the repeat runs; an effect the other way counts as inactive or inconclusive; also: nearly all actives have a fitted effect of over 45% in size). The procedure, abridged: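 Luminescent CYP3A4 activity readout: compounds plus enzyme-substrate mix 10 min at room temperature, reaction started with NADPH regenerating system for 1 h, stopped with detection reagent, read after 20 min. Ketoconazole served as control.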
Sequence of Cytochrome P450 3A4 (Homo sapiens) (P08684 whole entry, looked up): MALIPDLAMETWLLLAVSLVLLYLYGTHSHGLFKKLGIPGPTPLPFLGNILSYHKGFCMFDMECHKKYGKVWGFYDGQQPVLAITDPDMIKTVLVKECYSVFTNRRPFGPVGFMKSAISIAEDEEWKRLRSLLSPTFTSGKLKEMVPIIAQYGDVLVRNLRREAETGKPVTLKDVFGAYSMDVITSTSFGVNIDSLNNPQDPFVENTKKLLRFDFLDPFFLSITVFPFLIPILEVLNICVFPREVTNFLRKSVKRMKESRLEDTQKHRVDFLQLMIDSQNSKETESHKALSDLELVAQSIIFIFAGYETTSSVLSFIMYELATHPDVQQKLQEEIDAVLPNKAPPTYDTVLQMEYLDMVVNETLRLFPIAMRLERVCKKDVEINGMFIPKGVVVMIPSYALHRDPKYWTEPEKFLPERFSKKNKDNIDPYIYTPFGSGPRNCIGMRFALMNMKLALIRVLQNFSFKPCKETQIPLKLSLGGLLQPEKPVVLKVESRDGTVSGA

Sequence of Cytochrome P450 2D6 (Homo sapiens) (P10635 whole entry, looked up): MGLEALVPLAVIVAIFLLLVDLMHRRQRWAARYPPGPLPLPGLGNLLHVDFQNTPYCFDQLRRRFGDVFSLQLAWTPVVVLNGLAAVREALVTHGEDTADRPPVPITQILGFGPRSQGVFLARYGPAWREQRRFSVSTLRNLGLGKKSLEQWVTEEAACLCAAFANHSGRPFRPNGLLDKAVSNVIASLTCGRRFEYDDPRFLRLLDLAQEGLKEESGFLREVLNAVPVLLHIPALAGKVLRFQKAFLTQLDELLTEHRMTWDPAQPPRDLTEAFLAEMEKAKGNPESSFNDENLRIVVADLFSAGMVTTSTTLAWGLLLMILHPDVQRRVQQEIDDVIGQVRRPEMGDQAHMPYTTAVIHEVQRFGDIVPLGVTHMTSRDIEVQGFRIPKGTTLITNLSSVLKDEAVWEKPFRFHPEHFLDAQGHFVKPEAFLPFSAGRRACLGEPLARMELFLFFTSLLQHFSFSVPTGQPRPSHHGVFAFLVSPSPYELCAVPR
Sequence of Cytochrome P450 2C9 (Homo sapiens) (P11712 whole entry, looked up): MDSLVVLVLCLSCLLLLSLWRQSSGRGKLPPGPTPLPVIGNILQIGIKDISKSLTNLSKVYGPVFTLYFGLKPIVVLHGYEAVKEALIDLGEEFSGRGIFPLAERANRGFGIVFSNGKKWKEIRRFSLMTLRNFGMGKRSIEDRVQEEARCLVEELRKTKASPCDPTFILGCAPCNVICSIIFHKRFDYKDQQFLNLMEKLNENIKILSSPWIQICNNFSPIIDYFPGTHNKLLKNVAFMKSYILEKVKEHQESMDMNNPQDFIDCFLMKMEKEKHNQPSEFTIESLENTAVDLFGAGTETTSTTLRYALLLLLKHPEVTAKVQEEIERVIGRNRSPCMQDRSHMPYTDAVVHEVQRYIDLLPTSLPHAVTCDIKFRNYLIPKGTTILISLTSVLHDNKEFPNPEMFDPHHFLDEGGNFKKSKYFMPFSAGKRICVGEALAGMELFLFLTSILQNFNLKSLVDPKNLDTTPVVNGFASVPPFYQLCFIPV
Sequence of Calcium and integrin-binding protein 1 (Homo sapiens) (Q99828 whole entry, looked up): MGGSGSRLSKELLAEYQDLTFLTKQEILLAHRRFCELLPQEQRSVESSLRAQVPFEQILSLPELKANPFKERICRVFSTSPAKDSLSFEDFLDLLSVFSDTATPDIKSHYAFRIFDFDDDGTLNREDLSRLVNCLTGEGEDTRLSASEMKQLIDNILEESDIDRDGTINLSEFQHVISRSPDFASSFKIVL
Sequence of N-terminal Xaa-Pro-Lys N-methyltransferase 1 (Homo sapiens) (Q9BV86 whole entry, looked up): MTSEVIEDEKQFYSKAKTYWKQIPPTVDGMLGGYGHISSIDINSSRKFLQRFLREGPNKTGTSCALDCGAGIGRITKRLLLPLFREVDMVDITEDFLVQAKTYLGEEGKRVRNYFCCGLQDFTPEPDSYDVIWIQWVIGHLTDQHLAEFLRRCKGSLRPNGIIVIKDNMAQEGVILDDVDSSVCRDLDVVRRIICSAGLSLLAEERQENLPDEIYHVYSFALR

For `CN(C)CCCn1cc(C2=C(c3c[nH]c4ccccc34)C(=O)NC2=O)c2ccccc21`, the outcome in test [1] was inactive. The values for the Potency in test [2], in test [3] and in test [4] were 39.8 µM (active), 5.78 µM (active) and 3.25 µM (active), respectively.
Take `O=S(=O)(O)Oc1ccc(C(c2ccc(OS(=O)(=O)O)cc2)c2ccccn2)cc1`: the Potency result in test [5] and in test [6] was “inactive” throughout.
`C=C1C(=O)OC2C=C(C)CC/C=C(\CO)CC(O)C12` (stereo unspecified): the Potency entry in test [7] was “inactive”. Besides, the Potency in test [4] is 20.5 µM (active).
As for `CCOc1cn(-c2ccc(F)cc2C)nc1C(=O)Nc1ccc(Oc2ccnc3cc(OC)c(OC)cc23)c(F)c1`, the Potency result in test [5], in test [8] and in test [6] was “inactive” throughout. In addition, the Potency in test [3] and in test [4] was 4.09 µM (active) each time.
Turning to `C[C@H]1CC[C@@]2(OC1)O[C@H]1CC3[C@@H]4CC[C@@H]5C[C@@H](O[C@@H]6O[C@H](CO)[C@@H](O[C@@H]7O[C@H](CO[C@@H]8OC[C@@H](O)[C@H](O)[C@H]8O)[C@@H](O[C@@H]8O[C@H](CO)[C@H](O)[C@H](O)[C@H]8O)[C@H](O)[C@H]7O)[C@H](O)[C@H]6O)CC[C@]5(C)C4CC[C@]3(C)[C@H]1[C@@H]2C` (stereo partly specified), the Potency entry in test [7] was “inactive”. Also, the Potency in test [4] is 3.46 µM (active).
Consider `COc1ccc(NC(=O)C2C[C@H](C)CC[C@H]2C(C)C)cc1` (stereo partly specified), for which the Potency entry in test [7] and in test [4] was “inactive” each time.
`FC(F)(F)c1ccc(/C=C/c2nc(COc3ccc(CCCCn4ccnn4)cc3)co2)cc1`: the Potency entry in test [5] is “inactive”.
The same measure, in the same setting: the entry for `CC1(C)S[C@@H]2[C@H](NC(=O)C(C(=O)Oc3ccc4c(c3)CCC4)c3ccccc3)C(=O)N2[C@H]1C(=O)O` (stereo partly specified) is “inactive”.
As to `Cn1ncc(Cl)c1-c1cc(C(=O)N[C@H](CN)Cc2cccc(F)c2)sc1Cl`, the results for the Potency in test [5] and in test [6] were 2.68 µM (active) and 9.52 µM (active), respectively.
